In PubChem BioAssay (EPA / NIEHS) one finds outcome and AC50 data, which are given here for 36 compounds.

Experiment [1] addresses Retinoic acid receptor alpha (Homo sapiens) (UniProt P10276). Description: NVS_NR_hRAR_Antagonist: NovaScreen (NVS) Nuclear Receptor Binding Assay for human Retinoic Acid Alpha Receptor Antagonism (RAR) (AID 2283358). In a few lines: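 Cell-free TR-FRET binding assay with extracted human RARalpha in antagonist mode, read 2 h after dosing. Loss of signal was fitted relative to DMSO; the primary screen used 25 uM in duplicate, with concentration series on follow-up.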

Experiment [2] shares this target. Description: NVS_NR_hRARa_Agonist: NovaScreen (NVS) Nuclear Receptor Binding Assay for human Retinoic Acid Alpha Receptor Agonism (RAR) (AID 2283361). In a few lines: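 Cell-free TR-FRET binding readout with extracted receptor protein, read 2 hours after dosing; gain-of-signal fitted relative to DMSO. Screened in duplicate at 25 uM, actives then run in concentration-response.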

The target of experiment [3] is human Serotonin Transporter (SERT), SLC6A4 (gene 6532) (UniProt P31645). Briefly: NVS_TR_hSERT: NovaScreen (NVS) Transporter Assay for human Serotonin Transporter (SERT) (AID 2283372). The procedure, abridged:
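Radioligand binding to native SERT in human platelet membranes, read by filter-based scintillation counting 1 h after dosing. Primary screen in duplicate at 25 uM; actives followed up in concentration series; loss of signal versus DMSO baseline.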

The target of experiment [4] is human Thyroid Receptor Alpha (TRa), THRA (gene 7067) (UniProt P10827). Description: NVS_NR_hTRa_Antagonist: NovaScreen (NVS) Nuclear Receptor Binding Assay for human Thyroid Receptor Alpha Antagonism (TRa) (AID 2283362).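 Further: activity is loss of signal relative to DMSO baseline.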 In a few lines: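 Cell-free AlphaLISA chemiluminescent binding read 1 h after dosing, antagonist mode; signal loss versus DMSO baseline. Primary screen in duplicate at 25 uM, then concentration series for actives.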
human Thyroid Receptor Alpha (TRa), THRA (gene 7067), sequence (P10827 whole entry, looked up): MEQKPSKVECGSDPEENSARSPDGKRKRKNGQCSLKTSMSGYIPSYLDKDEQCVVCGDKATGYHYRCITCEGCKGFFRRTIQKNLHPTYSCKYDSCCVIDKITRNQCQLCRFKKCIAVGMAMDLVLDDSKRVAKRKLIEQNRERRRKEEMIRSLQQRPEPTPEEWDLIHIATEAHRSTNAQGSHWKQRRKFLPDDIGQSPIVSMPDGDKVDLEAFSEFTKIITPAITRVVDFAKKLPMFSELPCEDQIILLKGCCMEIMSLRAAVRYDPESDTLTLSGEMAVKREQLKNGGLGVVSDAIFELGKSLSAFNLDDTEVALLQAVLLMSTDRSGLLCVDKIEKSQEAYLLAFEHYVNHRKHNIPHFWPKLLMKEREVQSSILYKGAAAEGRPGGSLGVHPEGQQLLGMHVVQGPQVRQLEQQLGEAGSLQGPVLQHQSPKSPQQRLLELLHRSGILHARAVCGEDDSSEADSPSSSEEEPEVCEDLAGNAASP

In experiment [5] the target is rat Androgen Receptor (AR), Ar (gene 24208) (UniProt P15207). Description: NVS_NR_rAR: NovaScreen (NVS) Nuclear Receptor Binding Assay for rat Androgen Receptor (AR) (AID 2283366). The procedure, abridged: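 Cell-free radioligand binding on extracts of prostate from testosterone-pretreated rats, read by filter-based scintillation counting 18 h after dosing. Loss of bound signal fitted positively versus DMSO; primary screen in duplicate at 25 uM, actives followed up in concentration series.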

The target in experiment [6] is guinea pig Sigma Receptor, Non-selective Binding, SIGMAR1 (gene 100135589) (UniProt Q60492). Description: NVS_OR_gSIGMA_NonSelective: NovaScreen (NVS) Nuclear Receptor Binding Assay for guinea pig Sigma Receptor, Non-selective Binding (AID 2283367). The procedure, abridged: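 Radioligand displacement on guinea pig brain membranes, read by filter-based scintillation counting 1 h after dosing. Loss of signal versus DMSO; initial duplicate single-point screen at 25 uM, actives followed in concentration series.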
guinea pig Sigma Receptor, Non-selective Binding, SIGMAR1 (gene 100135589), sequence (Q60492 whole entry, looked up): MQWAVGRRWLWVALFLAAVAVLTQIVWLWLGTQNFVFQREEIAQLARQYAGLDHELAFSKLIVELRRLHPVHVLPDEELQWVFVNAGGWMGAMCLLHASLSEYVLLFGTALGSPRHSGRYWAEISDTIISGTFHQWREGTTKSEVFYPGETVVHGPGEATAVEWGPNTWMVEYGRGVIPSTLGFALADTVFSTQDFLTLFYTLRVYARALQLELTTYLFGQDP

In experiment [7] the test system is rat Norepinephrine Transporter (NET), gene 83511. Briefly: NVS_TR_rNET: NovaScreen (NVS) Transporter Assay for rat Norepinephrine Transporter (NET) (AID 2283373). The procedure, abridged: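 Rat forebrain membranes; radioligand binding measured by filter-based scintillation counting 1 hour after dosing. Loss of specific binding versus DMSO baseline scored; primary screen in duplicate at 25 uM, actives followed up in concentration series.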

Experiment [8] addresses PGR (gene 5241) (UniProt P06401). Briefly: NVS_NR_hPR: NovaScreen (NVS) Nuclear Receptor Binding Assay for human Progestron Receptor (PR) (AID 2283360).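 Further: active means loss of bound radioligand signal versus DMSO baseline.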 In a few lines:
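Competitive displacement of a labelled radioligand from T47D-derived receptor protein is measured in a cell-free format. Initial testing uses 25 uM in duplicate, with positive and negative controls on every plate.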

In experiment [9] the test system is guinea pig Dopamine Transporter (DAT), gene 100714898. Description: NVS_TR_gDAT: NovaScreen (NVS) Transporter Assay for guinea pig Dopamine Transporter (DAT) (AID 2283369).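 Further: active compounds lower bound radioligand signal relative to DMSO.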 The procedure, abridged:
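Guinea pig striatal membranes, cell-free radioligand binding with filter-based scintillation counting, read 2 h after dosing. Loss of signal versus DMSO baseline; single-concentration primary (25 uM) then concentration-response up to 50 uM.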

Experiment [10] concerns the target human Dopamine Transporter (DAT), SLC6A3 (gene 6531) (UniProt Q01959). Description: NVS_TR_hDAT: NovaScreen (NVS) Transporter Assay for human Dopamine Transporter (DAT) (AID 2283374).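 Further: activity means loss of bound radioligand signal relative to DMSO.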 The procedure, abridged:
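Cell-free radioligand displacement binding at human DAT, 1 h after dosing, with filtration and scintillation counting. Primary screen in duplicate at 25 uM, actives then in concentration series. Loss of bound signal versus DMSO scored.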

Experiment [11] concerns the target human Peroxisome Proliferator-activated Receptor alpha (PPARa), PPARA (gene 5465) (UniProt Q07869). Description: NVS_NR_hPPARa: NovaScreen (NVS) Nuclear Receptor Binding Assay for human Peroxisome Proliferator-activated Receptor alpha (PPARa) (AID 2283359).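 Further: activity means loss of TR-FRET signal versus DMSO baseline.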 In a few lines:
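Cell-free TR-FRET binding assay with extracted PPARα protein, read 1 h after dosing. Primary screen in duplicate at 25 uM, with actives retested in concentration series. Loss of signal versus DMSO.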

The target of experiment [12] is Peroxisome proliferator-activated receptor gamma (Homo sapiens) (UniProt P37231). Briefly: NVS_NR_hPPARg: NovaScreen (NVS) Nuclear Receptor Binding Assay for human Peroxisome Proliferator-activated Receptor gamma (PPARg) (AID 2283370). The procedure, abridged:
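Cell-free fluorescence polarization binding to human PPARg protein, read 2 h after dosing. Primary screen in duplicate at 25 uM, actives followed in concentration series; loss of signal relative to DMSO scored.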

Experiment [13] has as its target Estrogen receptor beta (Homo sapiens) (UniProt Q92731). Briefly: OT_ER_ERbERb_0480: Odyssey Thera (OT) 8-hour HEK293T Protein-Complementation Assay for Estrogen Receptor-beta/-beta Homodimer (AID 2283357).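 Further: active means signal gain over DMSO baseline.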 The procedure, abridged:
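Fluorescence intensity, nuclear for agonists and nuclear plus cytoplasmic for antagonists, was quantified by laser scanning cytometry versus vehicle after 8 h treatment. The cells were HEK293T stably carrying ER beta LBD fragment-complementation partners.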

The target in experiment [14] is Glucocorticoid receptor (Homo sapiens) (UniProt P04150). Description: NVS_NR_hGR: NovaScreen (NVS) Nuclear Receptor Binding Assay for human Glucocorticoid Receptor (GR) (AID 2283363).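 On AC50: activity is loss of specific radioligand binding signal relative to DMSO.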 In a few lines: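 Cell-free radioligand displacement assay on extracted human GR, read 16 h after dosing by filter-based scintillation counting. Screened in duplicate at 25 uM, then concentration series for actives; loss of signal versus DMSO baseline.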
Glucocorticoid receptor (Homo sapiens), sequence (P04150 whole entry, looked up): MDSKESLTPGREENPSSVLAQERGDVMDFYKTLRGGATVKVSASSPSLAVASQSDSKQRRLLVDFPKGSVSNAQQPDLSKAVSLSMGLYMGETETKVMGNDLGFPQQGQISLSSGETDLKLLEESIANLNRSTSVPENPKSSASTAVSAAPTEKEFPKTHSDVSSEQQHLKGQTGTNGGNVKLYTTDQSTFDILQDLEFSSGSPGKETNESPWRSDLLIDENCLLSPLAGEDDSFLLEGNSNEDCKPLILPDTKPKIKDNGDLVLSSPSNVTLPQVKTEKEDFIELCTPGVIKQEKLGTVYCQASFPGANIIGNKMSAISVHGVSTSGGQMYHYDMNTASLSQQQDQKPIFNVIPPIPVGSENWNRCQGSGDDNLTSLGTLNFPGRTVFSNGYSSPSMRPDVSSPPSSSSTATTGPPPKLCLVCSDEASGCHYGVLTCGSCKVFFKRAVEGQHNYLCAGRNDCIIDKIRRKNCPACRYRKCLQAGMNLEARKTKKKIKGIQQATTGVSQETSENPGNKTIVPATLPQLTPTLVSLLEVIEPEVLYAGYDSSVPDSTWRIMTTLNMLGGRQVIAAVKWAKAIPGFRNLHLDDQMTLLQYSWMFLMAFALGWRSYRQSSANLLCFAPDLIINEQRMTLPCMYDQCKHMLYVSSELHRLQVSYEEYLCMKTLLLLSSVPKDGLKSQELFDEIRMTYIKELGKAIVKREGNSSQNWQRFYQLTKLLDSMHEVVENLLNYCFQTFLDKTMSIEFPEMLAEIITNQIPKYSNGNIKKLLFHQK

Experiment [15] has as its target Nuclear receptor subfamily 1 group I member 2 (Homo sapiens) (UniProt O75469). Briefly: NVS_NR_hPXR: NovaScreen (NVS) Nuclear Receptor Binding Assay for human Pregnane X Receptor (PXR) (AID 2283365).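 Further: a drop in FRET signal versus DMSO baseline means the compound binds.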 The procedure, abridged: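 Cell-free TR-FRET binding assay with extracted human PXR protein, read 2 h after dosing. Primary screen run in duplicate at 25 uM, actives followed in concentration series; loss of signal fitted against DMSO baseline.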

Results filed as inconclusive are left out. Active and inactive are the calls of the source. How the source made its calls: active means hit-call score of the fitted dose curve at least 0.9, where 1 is the maximum; inconclusive means response in the unintended direction; inactive means score below 0.9.

Retinoic acid receptor alpha (Homo sapiens), sequence (P10276 whole entry, looked up): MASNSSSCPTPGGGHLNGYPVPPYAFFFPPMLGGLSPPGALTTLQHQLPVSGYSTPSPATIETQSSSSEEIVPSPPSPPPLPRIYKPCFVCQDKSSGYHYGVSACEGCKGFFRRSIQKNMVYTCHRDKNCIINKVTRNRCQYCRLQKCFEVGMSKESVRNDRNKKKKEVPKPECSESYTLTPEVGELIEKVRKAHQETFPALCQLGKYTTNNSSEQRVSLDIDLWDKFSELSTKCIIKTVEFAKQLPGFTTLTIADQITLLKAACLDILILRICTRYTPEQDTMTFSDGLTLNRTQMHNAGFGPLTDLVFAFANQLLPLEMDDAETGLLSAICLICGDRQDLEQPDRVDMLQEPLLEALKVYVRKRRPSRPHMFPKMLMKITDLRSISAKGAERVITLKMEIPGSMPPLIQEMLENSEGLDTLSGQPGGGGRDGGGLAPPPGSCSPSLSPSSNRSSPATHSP
Peroxisome proliferator-activated receptor gamma (Homo sapiens), sequence (P37231 whole entry, looked up): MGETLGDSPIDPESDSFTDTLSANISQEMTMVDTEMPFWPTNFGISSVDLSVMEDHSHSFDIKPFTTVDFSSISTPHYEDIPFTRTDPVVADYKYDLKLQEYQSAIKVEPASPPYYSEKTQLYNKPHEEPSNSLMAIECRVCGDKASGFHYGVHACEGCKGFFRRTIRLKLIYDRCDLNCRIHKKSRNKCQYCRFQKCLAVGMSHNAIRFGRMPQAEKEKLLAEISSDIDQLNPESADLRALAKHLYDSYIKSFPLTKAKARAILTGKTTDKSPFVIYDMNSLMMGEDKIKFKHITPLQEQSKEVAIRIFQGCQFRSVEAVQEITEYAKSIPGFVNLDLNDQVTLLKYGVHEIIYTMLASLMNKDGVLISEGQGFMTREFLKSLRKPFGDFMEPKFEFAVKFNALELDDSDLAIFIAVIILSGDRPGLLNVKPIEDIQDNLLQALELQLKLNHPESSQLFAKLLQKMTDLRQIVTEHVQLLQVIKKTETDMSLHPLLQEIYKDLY
human Peroxisome Proliferator-activated Receptor alpha (PPARa), PPARA (gene 5465), sequence (Q07869 whole entry, looked up): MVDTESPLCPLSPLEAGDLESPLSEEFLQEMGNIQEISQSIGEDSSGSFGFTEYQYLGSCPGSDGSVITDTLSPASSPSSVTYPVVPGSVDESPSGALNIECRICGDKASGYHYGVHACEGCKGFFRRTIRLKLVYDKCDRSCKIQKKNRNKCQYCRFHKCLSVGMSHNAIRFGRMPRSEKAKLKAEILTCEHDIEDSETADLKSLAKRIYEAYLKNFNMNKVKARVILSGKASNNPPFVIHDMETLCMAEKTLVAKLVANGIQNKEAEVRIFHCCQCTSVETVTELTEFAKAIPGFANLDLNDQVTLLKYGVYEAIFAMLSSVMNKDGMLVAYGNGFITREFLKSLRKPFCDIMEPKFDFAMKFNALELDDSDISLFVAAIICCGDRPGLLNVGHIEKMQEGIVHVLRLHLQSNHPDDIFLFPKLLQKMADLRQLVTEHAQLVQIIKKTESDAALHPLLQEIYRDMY
human Serotonin Transporter (SERT), SLC6A4 (gene 6532), sequence (P31645 whole entry, looked up): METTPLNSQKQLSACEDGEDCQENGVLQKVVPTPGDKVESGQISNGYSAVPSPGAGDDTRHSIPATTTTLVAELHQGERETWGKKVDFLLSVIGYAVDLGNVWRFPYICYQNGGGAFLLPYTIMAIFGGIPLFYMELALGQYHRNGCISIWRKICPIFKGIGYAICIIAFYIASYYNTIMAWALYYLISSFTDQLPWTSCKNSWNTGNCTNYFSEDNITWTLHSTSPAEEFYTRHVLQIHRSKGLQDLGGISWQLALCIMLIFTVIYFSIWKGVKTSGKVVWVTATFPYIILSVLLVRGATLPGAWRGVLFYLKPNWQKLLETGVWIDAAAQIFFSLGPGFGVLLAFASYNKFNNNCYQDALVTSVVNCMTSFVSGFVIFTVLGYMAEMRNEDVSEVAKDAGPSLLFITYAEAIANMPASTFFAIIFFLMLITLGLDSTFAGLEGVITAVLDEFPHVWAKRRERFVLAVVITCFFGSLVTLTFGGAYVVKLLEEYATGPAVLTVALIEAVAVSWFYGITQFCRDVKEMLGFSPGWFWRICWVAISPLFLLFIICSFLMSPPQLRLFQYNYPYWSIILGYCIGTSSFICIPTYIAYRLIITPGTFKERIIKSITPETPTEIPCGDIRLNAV
Estrogen receptor beta (Homo sapiens), sequence (Q92731 whole entry, looked up, the tested form may be a part): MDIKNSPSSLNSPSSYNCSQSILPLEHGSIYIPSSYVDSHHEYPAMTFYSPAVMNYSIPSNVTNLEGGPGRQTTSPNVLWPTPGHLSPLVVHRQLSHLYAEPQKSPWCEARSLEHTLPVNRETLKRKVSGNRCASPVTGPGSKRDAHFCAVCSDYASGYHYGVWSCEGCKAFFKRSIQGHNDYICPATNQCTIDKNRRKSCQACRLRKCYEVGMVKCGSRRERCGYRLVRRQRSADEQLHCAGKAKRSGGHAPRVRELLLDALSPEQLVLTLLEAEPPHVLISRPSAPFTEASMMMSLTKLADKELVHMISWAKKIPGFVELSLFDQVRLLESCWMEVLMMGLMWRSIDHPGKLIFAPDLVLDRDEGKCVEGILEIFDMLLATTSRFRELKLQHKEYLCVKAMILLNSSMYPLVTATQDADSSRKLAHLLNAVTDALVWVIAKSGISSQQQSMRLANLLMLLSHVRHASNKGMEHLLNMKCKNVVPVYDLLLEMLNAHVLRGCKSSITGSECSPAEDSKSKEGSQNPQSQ
PGR (gene 5241), sequence (P06401 whole entry, looked up): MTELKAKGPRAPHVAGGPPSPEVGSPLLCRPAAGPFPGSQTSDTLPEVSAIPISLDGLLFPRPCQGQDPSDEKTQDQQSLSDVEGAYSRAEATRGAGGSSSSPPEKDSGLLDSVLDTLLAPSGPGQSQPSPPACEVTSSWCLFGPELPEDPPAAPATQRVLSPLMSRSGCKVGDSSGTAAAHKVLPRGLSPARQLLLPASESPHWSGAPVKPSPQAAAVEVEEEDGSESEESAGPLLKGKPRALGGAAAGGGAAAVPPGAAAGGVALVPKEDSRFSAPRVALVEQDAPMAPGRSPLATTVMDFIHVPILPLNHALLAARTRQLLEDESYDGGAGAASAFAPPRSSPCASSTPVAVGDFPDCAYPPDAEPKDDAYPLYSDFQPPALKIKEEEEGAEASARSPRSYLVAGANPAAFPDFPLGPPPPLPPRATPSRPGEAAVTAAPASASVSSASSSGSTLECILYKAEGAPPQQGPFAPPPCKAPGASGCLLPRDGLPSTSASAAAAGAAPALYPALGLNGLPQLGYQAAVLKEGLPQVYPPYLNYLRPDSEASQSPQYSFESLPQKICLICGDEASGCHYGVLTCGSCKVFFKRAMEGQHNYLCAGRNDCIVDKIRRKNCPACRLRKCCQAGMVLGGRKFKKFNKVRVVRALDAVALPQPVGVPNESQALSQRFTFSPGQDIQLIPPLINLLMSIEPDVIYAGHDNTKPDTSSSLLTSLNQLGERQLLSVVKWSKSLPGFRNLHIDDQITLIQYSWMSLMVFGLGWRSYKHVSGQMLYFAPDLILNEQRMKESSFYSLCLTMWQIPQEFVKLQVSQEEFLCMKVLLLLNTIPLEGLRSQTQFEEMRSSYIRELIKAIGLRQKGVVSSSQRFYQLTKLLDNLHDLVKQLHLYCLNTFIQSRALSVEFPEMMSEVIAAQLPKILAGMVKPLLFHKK

In the case of `CCNS(=O)(=O)C(F)(F)C(F)(F)C(F)(F)C(F)(F)C(F)(F)C(F)(F)C(F)(F)C(F)(F)F`, in [1], the compound was called inactive.
Broadly, the AC50 is the concentration giving half of the maximal activity seen. Regarding `C[C@]12C=CC3=C4CCC(=O)C=C4CC[C@H]3[C@@H]1CC[C@@H]2O`, the AC50 in [2] is 19.6 µM (active) [middle of 4 runs]. The compound was called inactive in experiment [3].
`Cc1cc(N=Nc2ccccc2C)ccc1N`: the result in experiment [4] and in [5] was inactive.
As to `CCCCCCCCCCCCCN1CC(C)OC(C)C1` (stereo not drawn), the AC50 in experiment [6] was 0.0622 µM (active).
As for `CCC[CH2][Sn]([Cl])([CH2]CCC)[CH2]CCC`, the AC50 in experiment [3] is 11.2 µM (active); in experiment [7] it was 14.4 µM (active).
`O=Cc1ccco1`: the result in experiment [8] and in experiment [3] was inactive.
Turning to `Nc1ccc(Cc2ccc(N)cc2)cc1`, the outcome in experiment [9] and in experiment [7] was inactive. Moreover, the AC50 in experiment [10] was 9.3 µM (active).
Turning to `C=CCc1ccc2c(c1)OCO2`, the call in [11] was inactive. Also, the AC50 in experiment [6] was 11.6 µM (active).
As for `CCCCOC(=O)c1ccccc1C(=O)OCc1ccccc1`, the compound was classed as inactive in experiment [11], in [6] and in [12].
Take `C1=Cc2cccc3cccc1c23`: in experiment [8], the call was inactive.
For `CCC(C)c1ccc(O)cc1` (stereo not drawn), the AC50 in [9] and in [10] was 4.96 µM (active) throughout. For the same compound, the call in [7] was inactive.
Take `Cc1ccc(N=C=O)cc1N=C=O`: the result in experiment [8] was inactive.
As for `Cc1cccc(N)c1N`, the compound was classed as inactive in experiment [13], in experiment [11] and in experiment [2]. Besides, the concentration at half-maximal activity (AC50) in experiment [12] is 0.00229 µM (active).
As for `O=[N+]([O-])c1ccc(Oc2ccc(Cl)cc2Cl)cc1`, the outcome in experiment [14], in experiment [9] and in [3] was inactive.
Regarding `Cn1cc(-c2ccccc2)c(=O)c(-c2cccc(C(F)(F)F)c2)c1`, the compound was classed as inactive in [14], in [12] and in experiment [3]. Also, in experiment [10], the AC50 was 16.5 µM (active).
In the case of `Nc1ccc(Oc2ccc(N)cc2)cc1`, the call in experiment [11] and in [12] was inactive. The AC50 in experiment [9] was 2.99 µM (active); in experiment [10], 3.25 µM (active).
Take `Clc1ccc(C(c2ccc(Cl)cc2)C(Cl)Cl)cc1`: the outcome in experiment [11] and in experiment [4] was inactive.
For the compound `CC(C)(C)C(O)(CCc1ccc(Cl)cc1)Cn1cncn1` (stereo not drawn), in experiment [6], the compound was classed as inactive. For the same compound, the figures for the AC50 in [9] and in experiment [10] were 8.79 µM (active) and 4.04 µM (active), respectively.
As for `N#CC(Br)(Br)C(N)=O`, in experiment [6], the call was inactive.
`O=C(Oc1ccc(Br)cc1)N1CCN2CCC1CC2`: the AC50 in experiment [9] is 7.13 µM (active); in [3], 1.91 µM (active); in experiment [10], 8.54 µM (active). Further, the result in experiment [12] was inactive.
Turning to `CC(C)(C)OOC(=O)c1ccccc1`, the outcome in experiment [11], in experiment [15] and in experiment [12] was inactive.
As for `Oc1ccc2ccc3cccc4ccc1c2c34`, the outcome in experiment [11] and in experiment [8] was inactive. Further, the AC50 in [14] was 4.96 µM (active).
In the case of `c1ccc2c(c1)-c1cccc3cccc-2c13`, the compound was called inactive in experiment [8] and in experiment [2].
Turning to `[As]#[In]`, the result in [8] was inactive.
Regarding `CS(=O)(=O)NC(=O)c1cc(Oc2ccc(C(F)(F)F)cc2Cl)ccc1[N+](=O)[O-]`, the call in experiment [11] and in experiment [12] was inactive.
Take `CCN(CC)CCO`: in [8], the compound was classed as inactive.
`CCN(CC)N=O`: the compound was called inactive in [1] and in experiment [11].
On to `CCCCCCCCOC(=O)c1ccc(C(=O)OCCCCCCCC)c(C(=O)OCCCCCCCC)c1`, for which the compound was classed as inactive in experiment [13] and in experiment [8].
`Clc1ccc(Cl)c(Cl)c1`: the compound was called inactive in [13].
For the compound `O=C(O)C1C2CCC(O2)C1C(=O)O` (stereo not drawn), in [11], the compound was called inactive.
With `CN(C)[C@@H]1C(=O)C(C(N)=O)=C(O)[C@@]2(O)C(=O)C3=C(O)c4c(O)cccc4[C@@](C)(O)[C@H]3C[C@@H]12`, the AC50 in experiment [14] was 15.9 µM (active).
Regarding `c1ccc(NNc2ccccc2)cc1`, the outcome in experiment [11] was inactive.
In the case of `CCOC(=O)[C@]1(c2ccccc2)Oc2ccccc2[C@@H]1N`, the outcome in [11] and in experiment [12] was inactive. Also, the AC50 is 25 µM (active) in [14]; 0.0612 µM (active) in experiment [6]; 5.45 µM (active) in experiment [9]; 2.56 µM (active) in experiment [3]; 5.35 µM (active) in experiment [7]; 2.98 µM (active) in experiment [10].
As to `Oc1ccccc1Cl`, in [11], the result was inactive.
Turning to `O=C(N[C@H](c1ccccc1)[C@@H]1CN2CCC1CC2)c1c(Cl)ccc(C(F)(F)F)c1Cl`, the AC50 in experiment [6] was 22.3 µM (active); in experiment [9] it was 29.9 µM (active); in experiment [3], 1.52 µM (active); in experiment [7] it was 26.4 µM (active); in experiment [10] it was 23.1 µM (active).
As for `c1ccc(N=Nc2ccccc2)cc1`, in experiment [12], the result was inactive.
